# Bioassay records: PubChem, National Center for Advancing Translational Sciences (NCATS)
# SMN2 splice enh = qHTS Assay for Enhancers of SMN2 Splice Variant Expression | HEK293 SMN2-luciferase splicing reporter, luminescence, 30-36 h | Potency, µM (doses to about 46.1 µM), most hits filed as activators | 2.8% of 210,000 active; note: nearly all actives have a fitted effect of over 55% in size
#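 HEK293 cells carry an SMN2 minigene-luciferase reporter in which exon 7 inclusion puts luciferase in frame. Cells were seeded at 2000 cells/well, attached for 10-12 hours, then exposed to compounds for 30-36 hours at 37C before ONE-Glo luminescence.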
# Rab9 prom act = qHTS Assay for Rab9 Promoter Activators. Huh7 Rab9 promoter-luciferase reporter, luminescence, 24 h. Potency, µM (top dose mostly 9.22 µM), actives largely listed as activators. 2.8% of 320,000 active; note: nearly all actives have a fitted effect of over 60% in size
#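 Using Huh7 cells stably transfected with Rab9 promoter–luciferase, compounds were incubated 24 h at 37 °C, 5% CO2; luciferase luminescence was read 10 min after reagent addition.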
# NPC1 promoter act = qHTS Assay for NPC1 Promoter Activators | Huh7 NPC1 promoter luciferase reporter, 24 h | 2.4% of 320,000 active | AID 485313, 2010 | Potency, µM (series often up to 9.22 µM), most hits filed as activators; note: nearly all actives have a fitted effect of over 60% in size
#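 NPC1 promoter–luciferase Huh7 cells; 24 h compound; luminescence.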
# ELG1 genotoxic = qHTS screen for small molecules that induce genotoxicity in human embryonic kidney (HEK293T) cells expressing luciferase-tagged ELG1 | 1.3% of 330,000 active | Potency, µM (doses to about 46 µM), most hits filed as activators | AID 504466, 2011 | HEK293T ELG1-luciferase reporter, luminescence, 16 h; note: nearly all actives have a fitted effect of over 60% in size
#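 16 hr compound incubation (37 °C, 5% CO2) of HEK293T cells carrying luciferase-tagged ELG1; luciferase then measured by ONE-Glo luminescence after 30 min at RT.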
# FLuc counter = qHTS profiling assay for firefly luciferase inhibitor/activator using purifed enzyme and Km concentrations of substrates (counterscreen for miR-21 project) | Luciferin 4-monooxygenase (Photinus pyralis), P08659 | purified FLuc, Km substrates, luminescence inhibition | Potency, µM (series often up to 57.5 µM), hits mostly inhibitors | AID 588342, 2011 | 6.9% of 360,000 active; note: nearly all actives have a fitted effect of over 55% in size
# Target sequence (P08659 whole entry, looked up): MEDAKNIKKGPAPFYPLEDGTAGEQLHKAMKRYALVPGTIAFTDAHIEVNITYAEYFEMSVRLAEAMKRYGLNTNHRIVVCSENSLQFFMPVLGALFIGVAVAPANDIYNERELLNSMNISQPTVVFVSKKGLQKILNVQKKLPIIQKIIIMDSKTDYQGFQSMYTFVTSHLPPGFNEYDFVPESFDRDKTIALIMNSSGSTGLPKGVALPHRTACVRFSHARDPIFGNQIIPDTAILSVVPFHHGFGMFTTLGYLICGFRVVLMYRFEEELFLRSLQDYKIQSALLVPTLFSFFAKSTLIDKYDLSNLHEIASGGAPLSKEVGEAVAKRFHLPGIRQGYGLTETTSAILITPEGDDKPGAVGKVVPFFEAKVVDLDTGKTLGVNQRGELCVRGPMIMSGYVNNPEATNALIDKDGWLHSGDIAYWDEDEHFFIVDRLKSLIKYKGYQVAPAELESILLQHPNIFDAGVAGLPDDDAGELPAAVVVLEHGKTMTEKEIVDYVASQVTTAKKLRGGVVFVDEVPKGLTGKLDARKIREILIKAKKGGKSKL
#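 Purified P. pyralis luciferase, 10 nM final, with Km-level 10 uM D-luciferin and 10 uM ATP in 50 mM Tris acetate pH 7.5, 10 mM Mg acetate, 0.01% Tween-20, 0.05% BSA; 6-point qHTS titration about 60 µM downward; luminescence read.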
# p53 reactivator = qHTS assay for re-activators of p53 using a Luc reporter; H1299 p53-A138V BP100-luciferase reporter, luminescence, 24 h; Potency, µM (series often up to 92.2 µM), actives largely listed as activators; 0.063% of 320,000 active; note: nearly all actives have a fitted effect of over 45% in size
#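 p53-null H1299 cells stably carrying temperature-sensitive p53-A138V and a BP100-luciferase reporter were pinned with compounds (4-point, 1:5 series) and held 24 hrs at 37 deg C. Luminescence was read 10 min after detection reagent.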
# Numbers stand for hits; 0 = inactive; ? = inconclusive; - = not tested or not shown; [ ] = dose if it differs, or a comment. An excerpt weighted towards active compounds, which were near 7.4% of everything screened. Calls come from the whole dose curve; as a rule, active = well fitted curve in the direction sought with a large enough effect; inconclusive = small, poorly fitted or top-dose-only effect, or another doubt; inactive = no such curve, though single readings can be large; an effect the other way counts as inactive or inconclusive.
SMILES,SMN2 splice enh,Rab9 prom act,NPC1 promoter act,ELG1 genotoxic,FLuc counter,p53 reactivator
C/C(=N\OC(=O)c1ccccc1)c1cc(-c2ccc(Cl)cc2)no1,?,3.2µM,2.8µM,?,0,0
Cn1c(=O)c2ncn(CC(=O)Nc3cccc(-c4nc5ccccc5s4)c3)c2n(C)c1=O,0,?,3.16µM,0,3.79µM,?
O=C(NC(=S)NNC(=O)c1ccccc1O)c1ccccc1,-,0,0,0,23.9µM,0
O=C(O)C[C@H](NC(=O)CP(=O)(O)O)C(=O)O.[NH-][C@@H]1CCCC[C@@H]1[NH-].[Pt],2.5µM,-,-,-,-,-
N#Cc1cc2c(nc1SCC(N)=O)CCCCC2,25.1µM,3.16µM,3.98µM,?,0,?
CN(CC(=O)Nc1ccc(F)cc1)C(=O)COC(=O)c1cc(S(=O)(=O)N(C)C)ccc1N1CCCC1,-,0,0,0,0,0
NCCC[C@@H](CC(=O)N[C@@H]1CCCC[C@H]1C(=O)N[C@H](CC(=O)N[C@@H](CCC(=O)O)CC(=O)O)Cc1c[nH]c2ccccc12)NC(=O)C[C@H](Cc1c[nH]c2ccccc12)NC(=O)[C@@H]1CCCC[C@H]1N,0,-,-,-,-,-
COc1cc(NC(=O)C(C)C)ccc1NC(=O)c1cc2ccccc2o1,-,3.2µM,2.2µM,?,7.6µM,-
COC(=O)Cc1ccc(NC(=S)N2CCCC(C)C2)cc1 (stereo not given),?,?,0,?,1.5µM,?
COc1cccc(N=c2oc3ccc(OC)cc3cc2-c2nc3ccccc3[nH]2)c1,?,-,-,-,19µM,-
Cc1cc(C(=O)N/N=C/c2c[nH]c3ccccc23)c(C)o1,0,0,0,0,19µM,0
O=C(CSc1nc(-c2ccc(F)cc2)[nH]c1-c1ccc(F)cc1)Nc1ccc2c(c1)OCCO2,0,-,-,-,?,-
O=C1C2C(C(=O)N1/N=C/c1cccc([N+](=O)[O-])c1)C1C=CC2C12CC2 (stereo not given),0,?,?,?,7.57µM,?
Cc1ccc2sc(NC(=O)c3cccc(N4C(=O)CCC4=O)c3)nc2c1C,-,0,0,0,1.9µM,0
N#Cc1cc2cc3c(cc2nc1SCC(=O)N1CCCC1)OCCO3,-,?,?,0,0,0
Cc1cccc(-c2nc(SCC(=O)N(C)c3ccccc3)c3c(=O)n(C)c(=O)n(C)c3n2)c1,-,-,-,-,0,-
CCN(CC)CCCNC(=S)Nc1ccc(Br)cc1,-,?,?,23.1µM,10.7µM,?
COc1ccccc1C(CNC(=O)c1oc2ccccc2c1C)N1CCCC1 (stereo not given),-,0,0,0,24µM,0
CNC(=O)c1ccsc1NC(=O)c1sc2ccccc2c1Cl,13µM,?,?,0,3.8µM,0
COc1cccc(-c2cc(C(=O)N3CCc4ccccc4C3)no2)c1,0,0,0,?,?,0
COc1ccc(CN(Cc2ccco2)C(=O)COc2ccc(Cl)cc2C)cc1,0,-,-,-,0,-
CSc1ccccc1NC(=O)Nc1cccc(Cl)c1,0,0,0,0,24µM,0
COc1cccc2cc(CC(=O)c3ccc(C)cc3C)c(=O)oc12,-,?,?,0,11µM,0
CN(C)c1cc(O)c(C(=S)Nc2ccccc2)c(N(C)C)c1,0,0,0,0,24µM,0
CCOc1ncccc1C(=O)OCC(=O)c1ccccc1,0,0,0,0,?,0
SMILES,SMN2 splice enh,Rab9 prom act,NPC1 promoter act,ELG1 genotoxic,FLuc counter,p53 reactivator
CCOC(=O)c1sc(NC(=O)c2ccc3nc[nH]c3c2)nc1C,-,0,0,?,5.4µM,0
COc1ccc(-c2cc(-c3c(O)c(OC)c4occc4c3OC)[nH]n2)cc1OC,0,0,0,0,17µM,0
Cc1ccc(NC(=O)c2cccc(NC(=O)CC3SC(N4CCCCC4)=NC3=O)c2)nc1 (stereo not given),-,0,0,0,11µM,0
CCc1c(C(=O)Nc2ccc(OC)cc2)[nH]c(C)c1C(C)=O,22.4µM,0,0,0,?,0
O=C1CCC2S/C(=C/Nc3ccc(C(F)(F)F)cc3)C(=O)N12 (stereo not given),0,0,0,0,15µM,0
Cc1ccc(S(=O)(=O)NC2CC(C)(C)NC(C)(C)C2)c(C)c1C,-,0,0,0,0,-
Cc1cc(C)nc(N/N=C/c2ccccc2OCc2ccccc2)n1,0,0,0,0,?,0
Cc1cc(C)cc(NC(=O)COC(=O)Cc2ccccc2F)c1,-,0,0,0,-,0
Cc1cc(-c2n[nH]c(=S)n2/N=C/c2c[nH]c3ccccc23)n[nH]1,-,0,0,0,0,0
Cc1ccc(NC(=O)C(C)Sc2nc(=O)cc(N)n2-c2cccc(C)c2)cc1 (stereo not given),0,-,-,-,0,-
Cc1ccc2oc(-c3ccc(NC(=O)c4ccc5c(c4)OCO5)cc3)nc2c1,0,0,0,0,?,0
O=C(COC(=O)/C=C/c1ccccc1[N+](=O)[O-])Nc1ccc(OC(F)F)cc1,0,0,0,0,0,0
CCN(Cc1ccccc1)C(=O)CCc1c(C)nc2c(c(C)nn2-c2ccc(C)c(C)c2)c1C,0,-,-,-,0,-
Cc1ccc(C2=C/C(=C/c3cccs3)C(=O)O2)cc1,0[1.84 µM],0,0,0,0.38µM,?
O=C(Nc1ccc(F)cc1)C1CCN(S(=O)(=O)c2cccc3nonc23)CC1,-,0,0,0,0,0
O=C(N/N=C/c1ccccc1)c1ccc(NC(=O)c2ccc(F)cc2)cc1,-,?,0,0,0,0
N#C/C(=C(/O)COC(=O)Cc1c[nH]c2ccccc12)c1nc2ccccc2[nH]1,0,0,0,0,15.1µM,?
O=C(O/N=C(\c1ccccc1)c1ccccn1)c1ccc(Cl)c(Cl)c1,0,0,0,0,0,0
O=C(Nc1ncccn1)c1ccc(C(F)(F)F)cc1,0,0,0,0,19µM,0
O=C(N=C1c2ccccc2CN1c1ccc(F)c(Cl)c1)c1cccnc1Cl,11µM,?,?,?,15µM,?
CS(=O)(=O)N1N=C(c2ccccc2)CC1c1cccs1 (stereo not given),0,0,0,0,0,0
O=c1[nH]c(-c2ccccn2)cc2ccccc12,15.8µM,?,?,?,16.9µM,?
CC(C)N1C(=O)C(=O)N(CC(=O)N(C)c2ccccc2)C1=O,-,0,0,0,-,0
O=C(Nc1nc2c(Br)cc(Br)cc2c(=O)s1)c1ccco1,-,0,0,0,0,0
CCCCn1c(C)cc2c(c1=O)C1O[C@](c3ccsc3)(Cc3ccccc31)O2,-,0[1.84 µM],0[1.84 µM],-,0[11.5 µM],-
CCc1ccc(NC(=O)CSc2nnc3[nH]c(=O)cc(-c4ccccc4)n23)cc1,-,-,-,-,1.51µM,-
O=C(Cn1c(-c2cccs2)cc2cc(F)ccc21)N1CCN(c2ccccc2)CC1,-,-,-,-,0,-
CCC(Sc1nnc2c(n1)[nH]c1ccccc12)C(=O)Nc1ccccc1OC (stereo not given),0,-,-,-,?,-
CCOc1ccccc1NC(=O)C1CCCN1S(=O)(=O)c1ccc2nc(-c3ccccc3)[nH]c2c1 (stereo not given),-,-,-,-,0,-
